Measured values from PubChem BioAssay (EPA / NIEHS).
Where “and” joins values, the source holds several entries; their conditions need not be identical. Equal entries are not always repeated. Results filed as inconclusive are left out. Calls of active or inactive are those of the source. How the source made its calls: active means hit-call score of the fitted dose curve at least 0.9, where 1 is the maximum; inconclusive means response in the unintended direction; inactive means score below 0.9.

The compounds below were run against human Protein Tyrosine Phosphatase Receptor Type F (PTPRF), PTPRF (gene 5792) (UniProt P10586) (assay: NVS_ENZ_hPTPRF: NovaScreen (NVS) Enzymatic Assay for human Protein Tyrosine Phosphatase Receptor Type F (PTPRF) (AID 2283213)).
Description: (§1) NVS_ENZ_hPTPRF is a biochemical, single-readout assay that uses extracted gene-proteins in a cell-free assay. Measurements were taken 1 hour after chemical dosing in a 384-well plate.NVS_ENZ_hPTPRF is one of one assay component(s) measured or calculated from the NVS_ENZ_hPTPRF assay. It is designed to make measurements of enzyme activity, a form of enzyme reporter, as detected with fluorescence intensity signals by Fluorescence and electrophoretic mobility shift technology.Data from the assay component NVS_ENZ_hPTPRF was analyzed into 1 assay endpoint. This assay endpoint, NVS_ENZ_hPTPRF, was analyzed in the positive analysis fitting direction relative to DMSO as the negative control and baseline of activity. Using a type of enzyme reporter, loss-of-signal activity can be used to understand changes in the enzymatic activity as they relate to the gene PTPRF. Furthermore, this assay endpoint can be referred to as a primary readout, because this assay has produced multiple assay endpoints where this one serves a enzymatic activity function. To generalize the intended target to other relatable targets, this assay endpoint is annotated to the phosphatase intended target family, where the subfamily is receptor tyrosine phosphatase.
(§2) Binding assays used specific radioligands (tritiated, iodinated) with non-radioactive competitive displacement ligands in agonist or antagonist protocols (as indicated) and various reference compounds and inhibitors to titrate specific binding to receptors and transporters. Most enzyme assays (CYPs, kinases, phosphatases, proteases, HDACs) used recombinant protein and specific substrates (fluorescence mostly, some colorimetric and radioactive) and inhibitors, followed by a biochemical separation of substrate and product. All assays for the biochemical HTS were initially run in duplicate at a single concentration (10 uM for CYP450 assays and 25 uM for all others). […]

Which AC50 does the source give for CNC(=S)S here?
The AC50 was 15.5 µM (active).

How did the outcome turn out when CN(C)C(=S)SSC(=S)N(C)C was run?
Its outcome is “inactive”.

Cc1ccc(-c2c(Cl)nc(C#N)n2S(=O)(=O)N(C)C)cc1 was tested. Which outcome did it give?
Its outcome is “inactive”.

What follows are compounds tested against human Rho Associated Coiled-coil Containing Protein Kinase 1 (ROCK1), ROCK1 (gene 6093) (UniProt Q13464) (assay: NVS_ENZ_hROCK1: NovaScreen (NVS) Enzymatic Assay for human Rho Associated Coiled-coil Containing Protein Kinase 1 (ROCK1) (AID 2283214)).
How it was run: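 Cell-free recombinant human ROCK1 activity assay; fluorescent substrate and product separated by electrophoretic mobility shift, read 1 h after dosing. Screened in duplicate at 25 uM; loss of signal versus DMSO baseline scored as inhibition.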

Sequence of human Rho Associated Coiled-coil Containing Protein Kinase 1 (ROCK1), ROCK1 (gene 6093) (Q13464 whole entry, looked up): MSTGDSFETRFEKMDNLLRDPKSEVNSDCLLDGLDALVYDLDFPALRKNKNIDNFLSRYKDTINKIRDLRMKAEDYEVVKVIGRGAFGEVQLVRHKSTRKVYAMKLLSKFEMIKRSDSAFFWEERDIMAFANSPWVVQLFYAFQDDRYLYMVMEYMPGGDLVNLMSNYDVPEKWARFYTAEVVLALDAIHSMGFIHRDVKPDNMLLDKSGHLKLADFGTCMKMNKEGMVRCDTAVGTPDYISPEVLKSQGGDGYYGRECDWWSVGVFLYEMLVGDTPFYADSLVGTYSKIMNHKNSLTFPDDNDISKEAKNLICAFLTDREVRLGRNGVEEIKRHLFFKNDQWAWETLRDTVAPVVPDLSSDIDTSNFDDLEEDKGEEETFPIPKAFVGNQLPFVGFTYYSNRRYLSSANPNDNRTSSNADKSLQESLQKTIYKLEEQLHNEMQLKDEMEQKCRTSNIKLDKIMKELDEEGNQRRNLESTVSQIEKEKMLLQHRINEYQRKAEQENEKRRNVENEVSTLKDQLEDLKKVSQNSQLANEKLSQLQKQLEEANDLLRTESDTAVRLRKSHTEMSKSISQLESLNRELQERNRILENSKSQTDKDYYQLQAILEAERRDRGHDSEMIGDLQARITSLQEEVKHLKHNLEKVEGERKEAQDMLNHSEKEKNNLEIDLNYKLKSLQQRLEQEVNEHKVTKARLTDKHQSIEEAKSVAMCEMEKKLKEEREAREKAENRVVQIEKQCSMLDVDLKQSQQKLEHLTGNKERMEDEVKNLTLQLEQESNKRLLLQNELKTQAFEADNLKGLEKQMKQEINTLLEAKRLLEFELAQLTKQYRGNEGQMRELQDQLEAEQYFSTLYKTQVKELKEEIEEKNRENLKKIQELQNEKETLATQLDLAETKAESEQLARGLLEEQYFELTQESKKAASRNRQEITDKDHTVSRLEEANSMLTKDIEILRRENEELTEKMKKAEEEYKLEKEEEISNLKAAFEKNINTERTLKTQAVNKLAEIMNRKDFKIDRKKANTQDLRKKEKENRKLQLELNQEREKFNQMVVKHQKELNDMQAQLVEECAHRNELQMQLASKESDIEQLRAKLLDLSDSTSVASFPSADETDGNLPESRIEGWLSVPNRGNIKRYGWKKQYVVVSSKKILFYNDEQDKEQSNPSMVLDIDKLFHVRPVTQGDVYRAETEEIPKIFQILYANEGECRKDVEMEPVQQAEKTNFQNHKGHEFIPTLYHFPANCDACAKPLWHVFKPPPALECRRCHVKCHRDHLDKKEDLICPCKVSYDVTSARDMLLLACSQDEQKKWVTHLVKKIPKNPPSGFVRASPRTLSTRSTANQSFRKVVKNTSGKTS

For CC1COC(Cn2cncn2)(c2ccc(Oc3ccc(Cl)cc3)cc2Cl)O1 (stereo not given), which outcome is on record?
Its outcome is “inactive”.

For CON(C)C(=O)Nc1ccc(Cl)c(Cl)c1, which outcome is on record?
The outcome was “inactive”.

For N#Cc1cc(Br)c(O)c(Br)c1, which outcome is on record?
The outcome was “inactive”.

Each compound was assayed against human Protein Tyrosine Phosphatase Receptor Type M (PTPRM), PTPRM (gene 5797) (UniProt P28827) (assay: NVS_ENZ_hPTPRM: NovaScreen (NVS) Enzymatic Assay for human Protein Tyrosine Phosphatase Receptor Type M (PTPRM) (AID 2283215)).
How it was run: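 Cell-free recombinant PTPRM with fluorogenic substrate; product separated from substrate by electrophoretic mobility shift and read by fluorescence, 1.33 h after dosing. Primary screen single concentration (25 uM) in duplicate; actives retested in concentration series; loss of signal versus DMSO.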

Sequence of human Protein Tyrosine Phosphatase Receptor Type M (PTPRM), PTPRM (gene 5797) (P28827 whole entry, looked up): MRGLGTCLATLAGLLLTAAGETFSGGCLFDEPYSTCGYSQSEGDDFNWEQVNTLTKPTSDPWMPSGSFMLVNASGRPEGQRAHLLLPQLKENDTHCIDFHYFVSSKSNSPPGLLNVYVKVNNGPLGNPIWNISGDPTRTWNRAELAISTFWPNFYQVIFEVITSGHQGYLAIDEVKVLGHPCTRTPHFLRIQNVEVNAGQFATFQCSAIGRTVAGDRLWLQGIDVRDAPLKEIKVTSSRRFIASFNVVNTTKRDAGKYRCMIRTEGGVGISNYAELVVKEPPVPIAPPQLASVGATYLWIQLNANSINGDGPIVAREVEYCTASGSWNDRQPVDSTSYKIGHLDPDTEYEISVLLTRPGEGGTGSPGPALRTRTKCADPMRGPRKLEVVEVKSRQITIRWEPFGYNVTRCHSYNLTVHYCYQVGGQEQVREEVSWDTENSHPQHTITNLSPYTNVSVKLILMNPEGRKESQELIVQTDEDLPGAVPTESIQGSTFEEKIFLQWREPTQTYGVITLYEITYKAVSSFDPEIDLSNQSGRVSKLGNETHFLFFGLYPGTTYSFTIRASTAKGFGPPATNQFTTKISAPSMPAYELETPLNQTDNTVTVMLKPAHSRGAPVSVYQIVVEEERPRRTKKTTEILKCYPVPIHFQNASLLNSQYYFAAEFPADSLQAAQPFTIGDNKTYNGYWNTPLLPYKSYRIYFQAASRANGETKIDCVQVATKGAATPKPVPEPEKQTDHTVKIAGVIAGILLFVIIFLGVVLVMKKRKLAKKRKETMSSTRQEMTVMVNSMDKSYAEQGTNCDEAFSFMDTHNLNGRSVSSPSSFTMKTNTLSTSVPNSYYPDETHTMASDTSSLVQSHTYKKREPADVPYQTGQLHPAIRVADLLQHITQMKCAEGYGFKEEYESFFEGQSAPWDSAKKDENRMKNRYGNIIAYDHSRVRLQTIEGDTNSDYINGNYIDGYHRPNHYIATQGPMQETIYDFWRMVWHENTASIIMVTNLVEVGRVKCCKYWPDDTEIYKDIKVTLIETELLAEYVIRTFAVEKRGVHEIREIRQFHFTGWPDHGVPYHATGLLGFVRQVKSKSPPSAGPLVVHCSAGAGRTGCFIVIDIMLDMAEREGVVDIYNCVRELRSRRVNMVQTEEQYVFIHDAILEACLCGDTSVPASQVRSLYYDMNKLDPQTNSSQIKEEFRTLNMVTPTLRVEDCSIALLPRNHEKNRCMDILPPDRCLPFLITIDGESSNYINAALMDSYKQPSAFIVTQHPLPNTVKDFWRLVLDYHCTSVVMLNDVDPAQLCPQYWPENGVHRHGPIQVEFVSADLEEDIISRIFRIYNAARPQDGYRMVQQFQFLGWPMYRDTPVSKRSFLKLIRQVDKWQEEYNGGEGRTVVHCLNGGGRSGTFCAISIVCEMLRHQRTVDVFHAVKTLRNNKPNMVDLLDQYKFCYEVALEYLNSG

For COc1nc(C)nc(NC(=O)NS(=O)(=O)c2ccccc2Cl)n1, which outcome is on record?
Its outcome is “inactive”.

CNC(=S)S was tested. Which outcome did it give?
The outcome was “inactive”.

With COc1ccc(C(c2ccc(OC)cc2)C(Cl)(Cl)Cl)cc1 as the compound, how does the outcome read?
Its outcome is “inactive”.

The compounds below were run against human Raf-1 Proto-Oncogene, serine/threonine Kinase (RAF1), RAF1 (gene 5894) (UniProt P04049) (assay: NVS_ENZ_hRAF1: NovaScreen (NVS) Enzymatic Assay for human Raf-1 Proto-Oncogene, serine/threonine Kinase (RAF1) (AID 2283216)).
How it was run: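 Cell-free recombinant kinase with specific fluorescent substrate, product separated by electrophoretic mobility shift; read 1 h after dosing. Primary screen at 25 uM in duplicate; hits then run in concentration-response up to 50 uM, fitted as loss of signal versus DMSO.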

Sequence of human Raf-1 Proto-Oncogene, serine/threonine Kinase (RAF1), RAF1 (gene 5894) (P04049 whole entry, looked up): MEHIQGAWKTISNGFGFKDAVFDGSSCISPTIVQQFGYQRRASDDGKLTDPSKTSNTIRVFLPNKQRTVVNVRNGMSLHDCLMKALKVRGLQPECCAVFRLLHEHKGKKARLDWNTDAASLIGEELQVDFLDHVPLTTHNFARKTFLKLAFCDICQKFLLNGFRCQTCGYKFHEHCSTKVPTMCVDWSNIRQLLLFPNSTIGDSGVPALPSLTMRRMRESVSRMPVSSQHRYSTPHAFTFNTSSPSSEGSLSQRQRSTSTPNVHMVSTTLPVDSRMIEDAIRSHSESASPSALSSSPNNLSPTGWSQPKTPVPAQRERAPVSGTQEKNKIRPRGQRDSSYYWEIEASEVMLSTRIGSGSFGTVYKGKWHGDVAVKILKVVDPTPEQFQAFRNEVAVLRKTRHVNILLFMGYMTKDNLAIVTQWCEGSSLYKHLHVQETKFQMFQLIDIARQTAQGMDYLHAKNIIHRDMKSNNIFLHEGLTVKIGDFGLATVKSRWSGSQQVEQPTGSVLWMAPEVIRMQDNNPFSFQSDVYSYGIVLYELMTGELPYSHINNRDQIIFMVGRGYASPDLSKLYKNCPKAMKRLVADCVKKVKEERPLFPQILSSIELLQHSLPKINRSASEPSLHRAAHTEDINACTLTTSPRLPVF

Which AC50 does the source give for Fc1ccc(Oc2ccnc3cc(Cl)cc(Cl)c23)cc1 here?
The AC50 was 17 µM (active).

Which outcome does the source give for C=CCC1=C(C)C(OC(=O)C2C(C=C(C)C)C2(C)C)CC1=O (stereo not given) here?
The outcome was “inactive”.

For O=C(O)c1nc(Cl)ccc1Cl, which outcome is on record?
The outcome was “inactive”.

O=C(Nc1ccccc1)Nc1ccnc(Cl)c1 was tested. Which outcome did it give?
The outcome was “inactive”.

How did the outcome turn out when CCON=C(CC)C1=C(O)CC(c2c(C)cc(C)cc2C)CC1=O (stereo not given) was run?
Its outcome is “inactive”.

With CNC(=O)ON=CC(C)(C)SC as the compound, how does the outcome read?
The outcome was “inactive”.

CCCCOC(=O)c1ccccc1C(=O)OCCCC was tested. Which outcome did it give?
Its outcome is “inactive”.

Each compound was assayed against human Sirtuin 2 (SIRT2), SIRT2 (gene 22933) (UniProt Q8IXJ6) (assay: NVS_ENZ_hSIRT2: NovaScreen (NVS) Enzymatic Assay for human Sirtuin 2 (SIRT2) (AID 2283217)).
Description: as §1, with “NVS_ENZ_hSIRT2” for “NVS_ENZ_hPTPRF”, “plate.NVS_ENZ_hSIRT2” for “plate.NVS_ENZ_hPTPRF”, “NVS_ENZ_hSIRT2,” for “NVS_ENZ_hPTPRF,”, “SIRT2.” for “PTPRF.”, “hydrolase” for “phosphatase”, “protein deacetylase.” for “receptor tyrosine phosphatase.”
Binding assays used specific radioligands (tritiated, iodinated) with non-radioactive competitive displacement ligands in agonist or antagonist protocols (as indicated) and various reference compounds and inhibitors to titrate specific binding to receptors and transporters. Most enzyme assays (CYPs, kinases, phosphatases, proteases, HDACs) used recombinant protein and specific substrates (fluorescence mostly, some colorimetric and radioactive) and inhibitors, followed by a biochemical separation of substrate and product. All assays for the biochemical HTS were initially run in duplicate at a single concentration (10 uM for CYP450 assays and 25 uM for all others). Assay-chemical combinations meeting a pre-defined threshold (e.g., 30% inhibition and other criteria defined below) were then run in singleton concentration-response format with maximum concentration of 20 uM for CYPs and 50 uM for all others. Each assay was run with positive and negative controls, and concurrent controls on every plate. The follow-up (secondary) screen tested active chemical-pairs in concentration series, as well as a few additional assays not tested in the primary screen, some selected negative inactives, and several cases re-run in the concentration series for confirmatory purposes.

Sequence of human Sirtuin 2 (SIRT2), SIRT2 (gene 22933) (Q8IXJ6 whole entry, looked up): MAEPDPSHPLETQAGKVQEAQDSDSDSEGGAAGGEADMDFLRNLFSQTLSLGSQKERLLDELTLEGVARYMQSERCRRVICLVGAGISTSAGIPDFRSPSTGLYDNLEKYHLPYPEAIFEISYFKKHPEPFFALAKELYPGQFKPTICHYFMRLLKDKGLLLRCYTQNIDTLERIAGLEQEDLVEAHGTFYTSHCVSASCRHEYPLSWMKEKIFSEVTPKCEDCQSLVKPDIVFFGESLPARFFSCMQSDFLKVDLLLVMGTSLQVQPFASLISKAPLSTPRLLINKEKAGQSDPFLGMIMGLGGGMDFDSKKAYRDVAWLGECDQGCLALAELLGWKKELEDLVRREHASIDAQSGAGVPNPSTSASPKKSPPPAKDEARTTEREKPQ

How did the outcome turn out when CCCCNC(=O)OCC#CI was run?
The outcome was “inactive”.

How did the outcome turn out when Fc1ccc(Oc2ccnc3cc(Cl)cc(Cl)c23)cc1 was run?
Its outcome is “inactive”.

Which outcome does the source give for CN(C)C(=S)SSC(=S)N(C)C here?
Its outcome is “inactive”.

For CO/C=C(/C(=O)OC)c1ccccc1Oc1cc(Oc2ccccc2C#N)ncn1, which outcome is on record?
The outcome was “inactive”.

The compounds below were run against human Sirtuin 1 (SIRT1), SIRT1 (gene 23411) (UniProt Q96EB6) (assay: NVS_ENZ_hSIRT1: NovaScreen (NVS) Enzymatic Assay for human Sirtuin 1 (SIRT1) (AID 2283219)).
Description: as §1, with “NVS_ENZ_hSIRT1” for “NVS_ENZ_hPTPRF”, “plate.NVS_ENZ_hSIRT1” for “plate.NVS_ENZ_hPTPRF”, “NVS_ENZ_hSIRT1,” for “NVS_ENZ_hPTPRF,”, “SIRT1.” for “PTPRF.”, “hydrolase” for “phosphatase”, “protein deacetylase.” for “receptor tyrosine phosphatase.”
as §2

Sequence of human Sirtuin 1 (SIRT1), SIRT1 (gene 23411) (Q96EB6 whole entry, looked up): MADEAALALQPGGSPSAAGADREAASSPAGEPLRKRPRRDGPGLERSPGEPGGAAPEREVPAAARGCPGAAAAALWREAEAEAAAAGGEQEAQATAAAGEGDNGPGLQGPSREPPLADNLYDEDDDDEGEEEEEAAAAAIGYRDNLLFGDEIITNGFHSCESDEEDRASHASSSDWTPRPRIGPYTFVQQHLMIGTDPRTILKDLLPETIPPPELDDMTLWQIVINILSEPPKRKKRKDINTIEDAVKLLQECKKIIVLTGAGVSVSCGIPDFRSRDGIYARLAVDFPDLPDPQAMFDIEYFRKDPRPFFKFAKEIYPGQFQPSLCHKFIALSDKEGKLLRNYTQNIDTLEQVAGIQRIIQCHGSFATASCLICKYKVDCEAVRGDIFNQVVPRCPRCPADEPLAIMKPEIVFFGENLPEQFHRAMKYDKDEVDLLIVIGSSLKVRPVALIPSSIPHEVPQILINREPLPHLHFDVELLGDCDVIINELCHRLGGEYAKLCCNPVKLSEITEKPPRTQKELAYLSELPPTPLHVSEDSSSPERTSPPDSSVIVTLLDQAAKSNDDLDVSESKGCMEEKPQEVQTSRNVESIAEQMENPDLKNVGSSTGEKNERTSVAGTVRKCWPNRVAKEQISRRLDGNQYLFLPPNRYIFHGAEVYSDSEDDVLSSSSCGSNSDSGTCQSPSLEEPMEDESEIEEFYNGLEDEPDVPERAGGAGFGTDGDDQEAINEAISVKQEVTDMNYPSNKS

For CS/C(C)=N/OC(=O)N(C)SN(C)C(=O)O/N=C(\C)SC, which AC50 is on record?
The AC50 was 6.69 µM (active).

Which AC50 does the source give for CCCCNC(=O)OCC#CI here?
The AC50 was 11.9 µM (active) and 10.7 µM (active).

With CN(C)C(=S)SSC(=S)N(C)C as the compound, how does the AC50 read?
Its AC50 is 6.68 µM (active).

These compounds were tested against human Sirtuin 3 (SIRT3), SIRT3 (gene 23410) (UniProt Q9NTG7) (assay: NVS_ENZ_hSIRT3: NovaScreen (NVS) Enzymatic Assay for human Sirtuin 3 (SIRT3) (AID 2283222)).
How it was run: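 Cell-free enzyme assay with recombinant protein and fluorescent substrate, product separated by electrophoretic mobility shift; read 1 hour after dosing. Screened in duplicate at 25 uM, then singleton concentration-response up to 50 uM; loss of signal versus DMSO.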

Sequence of human Sirtuin 3 (SIRT3), SIRT3 (gene 23410) (Q9NTG7 whole entry, looked up): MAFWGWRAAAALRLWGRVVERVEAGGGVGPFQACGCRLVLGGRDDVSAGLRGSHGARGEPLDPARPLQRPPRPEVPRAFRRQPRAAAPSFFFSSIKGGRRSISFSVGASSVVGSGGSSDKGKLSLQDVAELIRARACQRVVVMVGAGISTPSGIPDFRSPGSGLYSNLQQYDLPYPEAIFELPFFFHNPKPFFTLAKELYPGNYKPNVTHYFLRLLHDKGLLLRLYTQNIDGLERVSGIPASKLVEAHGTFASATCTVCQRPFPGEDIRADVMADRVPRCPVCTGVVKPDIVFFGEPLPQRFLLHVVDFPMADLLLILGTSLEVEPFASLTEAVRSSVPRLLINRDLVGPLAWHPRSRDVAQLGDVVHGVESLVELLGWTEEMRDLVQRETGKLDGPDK

CC1COC(Cn2cncn2)(c2ccc(Oc3ccc(Cl)cc3)cc2Cl)O1 (stereo not given) was tested. Which outcome did it give?
Its outcome is “inactive”.

How did the outcome turn out when CCCCNC(=O)OCC#CI was run?
Its outcome is “inactive”.

With N#Cc1nn(-c2c(Cl)cc(C(F)(F)F)cc2Cl)c(N)c1S(=O)C(F)(F)F (stereo not given) as the compound, how does the outcome read?
Its outcome is “inactive”.

For CCc1nn(C)c(C(=O)NCc2ccc(C(C)(C)C)cc2)c1Cl, which outcome is on record?
Its outcome is “inactive”.

For C=CCC1=C(C)C(OC(=O)C2C(C=C(C)C)C2(C)C)CC1=O (stereo not given), which outcome is on record?
The outcome was “inactive”.

With CCCN(CCC)c1c([N+](=O)[O-])cc(S(N)(=O)=O)cc1[N+](=O)[O-] as the compound, how does the outcome read?
The outcome was “inactive”.

CO/C=C(/C(=O)OC)c1ccccc1Oc1cc(Oc2ccccc2C#N)ncn1 was tested. Which outcome did it give?
The outcome was “inactive”.
